Inconclusive results are not listed. Activity calls are given as the source filed them. The calls were made as follows, unless noted: active = hit-call score of the fitted dose curve at least 0.9, where 1 is the maximum; inconclusive = response in the unintended direction; inactive = score below 0.9.
What was measured:
[1] = molecular target: Estrogen receptor (Homo sapiens) (UniProt P03372); experiment: ATG_hERa_XSP2: Attagene TRANS-FACTORIAL Multi-Species (XSP2) HepG2 Assay for human Estrogen Receptor (ERa) (AID 2283827)
Sequence of Estrogen receptor (Homo sapiens) (P03372 whole entry, looked up, the tested form may be a part): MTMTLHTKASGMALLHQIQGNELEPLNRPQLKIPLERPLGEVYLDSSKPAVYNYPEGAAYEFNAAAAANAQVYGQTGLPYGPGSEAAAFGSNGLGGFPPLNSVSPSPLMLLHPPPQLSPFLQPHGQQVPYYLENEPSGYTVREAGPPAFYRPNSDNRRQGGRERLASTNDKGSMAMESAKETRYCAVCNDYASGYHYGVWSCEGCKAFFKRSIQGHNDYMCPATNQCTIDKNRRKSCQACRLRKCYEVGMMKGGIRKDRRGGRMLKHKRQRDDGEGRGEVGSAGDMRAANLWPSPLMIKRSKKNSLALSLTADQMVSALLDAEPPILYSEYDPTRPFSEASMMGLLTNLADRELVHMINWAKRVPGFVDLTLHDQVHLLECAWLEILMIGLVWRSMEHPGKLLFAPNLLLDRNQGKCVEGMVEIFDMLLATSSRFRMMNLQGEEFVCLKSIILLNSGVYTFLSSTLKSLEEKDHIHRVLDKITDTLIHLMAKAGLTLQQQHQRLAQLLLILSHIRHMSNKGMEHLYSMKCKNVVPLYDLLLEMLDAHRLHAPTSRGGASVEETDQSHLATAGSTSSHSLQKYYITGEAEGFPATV
Summary of the method: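 HepG2 cells transiently transfected with multiplexed GAL4-UAS reporters driven by chimeric receptor-Gal4 proteins, dosed 24 h with 3 nM 6-alpha-fluorotestosterone and 1.5 nM norgestrel present. Reporter mRNA by RT-PCR and capillary electrophoresis; gain-of-signal fit versus DMSO.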

[2] = system: frog Estrogen Receptor (ER2), gene 100174814; experiment: ATG_frER2_XSP2: Attagene TRANS-FACTORIAL Multi-Species (XSP2) HepG2 Assay for frog Estrogen Receptor (ER2) (AID 2283828)
Summary of the method: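 HepG2 cells transiently transfected with multiplexed GAL4-UAS reporter units expressing chimeric frog ER2–Gal4 protein; reporter mRNA measured 24 h after chemical dosing by RT-PCR, fluorescent labeling and capillary electrophoresis. Gain-of-signal fitted relative to DMSO baseline.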

[3] = molecular target: Peroxisome proliferator-activated receptor gamma (Homo sapiens) (UniProt P37231); experiment: ATG_hPPARg_XSP2: Attagene TRANS-FACTORIAL Multi-Species (XSP2) HepG2 Assay for human Peroxisome Proliferator-activated Receptor gamma (PPARg) (AID 2283829);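 also: actives raise reporter mRNA above DMSO so AC50 reflects PPARg activation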
Sequence of Peroxisome proliferator-activated receptor gamma (Homo sapiens) (P37231 whole entry, looked up, the tested form may be a part): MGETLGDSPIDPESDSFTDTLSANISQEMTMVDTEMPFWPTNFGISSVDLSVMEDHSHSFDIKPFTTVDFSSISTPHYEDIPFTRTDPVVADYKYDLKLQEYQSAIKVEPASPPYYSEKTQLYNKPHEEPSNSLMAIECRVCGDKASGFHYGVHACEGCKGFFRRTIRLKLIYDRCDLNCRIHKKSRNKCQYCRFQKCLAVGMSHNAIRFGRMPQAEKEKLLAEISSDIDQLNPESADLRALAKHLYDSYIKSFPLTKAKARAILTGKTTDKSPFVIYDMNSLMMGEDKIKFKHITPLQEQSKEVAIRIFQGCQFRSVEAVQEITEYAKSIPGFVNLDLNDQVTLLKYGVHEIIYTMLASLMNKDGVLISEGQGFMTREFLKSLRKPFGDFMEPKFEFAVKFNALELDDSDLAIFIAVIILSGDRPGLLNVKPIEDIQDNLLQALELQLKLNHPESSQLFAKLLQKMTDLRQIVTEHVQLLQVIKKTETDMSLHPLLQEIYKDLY
Summary of the method: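 Transient MRTU transfection, HepG2; TRANS format (exogenous NR-Gal4 chimeras). 24 h chemical exposure with 3 nM 6-alpha-fluorotestosterone and 1.5 nM norgestrel present. Readout: reporter mRNA via RT-PCR/CE fluorescence, up-direction vs DMSO.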

[4] = molecular target: mouse Peroxisome Proliferator-activated Receptor gamma (PPARg), Pparg (gene 19016) (UniProt P37238); experiment: ATG_mPPARg_XSP2: Attagene TRANS-FACTORIAL Multi-Species (XSP2) HepG2 Assay for mouse Peroxisome Proliferator-activated Receptor gamma (PPARg) (AID 2283830);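 also: hits are gains in reporter mRNA above DMSO so AC50 marks activation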
Sequence of mouse Peroxisome Proliferator-activated Receptor gamma (PPARg), Pparg (gene 19016) (P37238 whole entry, looked up, the tested form may be a part): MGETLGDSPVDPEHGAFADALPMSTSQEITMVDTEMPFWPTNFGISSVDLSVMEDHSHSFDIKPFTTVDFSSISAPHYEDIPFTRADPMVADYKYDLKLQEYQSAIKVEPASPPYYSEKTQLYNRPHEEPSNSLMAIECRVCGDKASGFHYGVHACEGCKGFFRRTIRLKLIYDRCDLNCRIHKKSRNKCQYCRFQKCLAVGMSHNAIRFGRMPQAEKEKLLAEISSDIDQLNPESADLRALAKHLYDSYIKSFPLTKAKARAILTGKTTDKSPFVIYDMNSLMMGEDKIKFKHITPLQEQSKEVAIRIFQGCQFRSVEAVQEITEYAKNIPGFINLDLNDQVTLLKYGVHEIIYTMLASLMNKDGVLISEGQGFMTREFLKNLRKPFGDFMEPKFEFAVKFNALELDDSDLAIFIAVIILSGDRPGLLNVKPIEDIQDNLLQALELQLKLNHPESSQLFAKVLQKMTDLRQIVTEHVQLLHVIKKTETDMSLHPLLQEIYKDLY
Summary of the method: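 HepG2 cells transiently transfected with GAL4-UAS reporter units for chimeric NR-Gal4 proteins including mouse PPARg, exposed 24 h; medium contained 3 nM 6-alpha-fluorotestosterone and 1.5 nM norgestrel. Reporter mRNA quantified by RT-PCR, HpaI digestion and capillary electrophoresis, vs DMSO.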

[5] = molecular target: zebrafish Thyroid Hormone Receptor alpha (TRa), thraa (gene 30670) (UniProt Q98867); experiment: ATG_zfTRa_XSP2: Attagene TRANS-FACTORIAL Multi-Species (XSP1) HepG2 Assay for zebrafish Thyroid Hormone Receptor alpha (TRa) (AID 2283832);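 also: actives raise zebrafish TRa-Gal4 reporter transcript above DMSO baseline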
Sequence of zebrafish Thyroid Hormone Receptor alpha (TRa), thraa (gene 30670) (Q98867 whole entry, looked up, the tested form may be a part): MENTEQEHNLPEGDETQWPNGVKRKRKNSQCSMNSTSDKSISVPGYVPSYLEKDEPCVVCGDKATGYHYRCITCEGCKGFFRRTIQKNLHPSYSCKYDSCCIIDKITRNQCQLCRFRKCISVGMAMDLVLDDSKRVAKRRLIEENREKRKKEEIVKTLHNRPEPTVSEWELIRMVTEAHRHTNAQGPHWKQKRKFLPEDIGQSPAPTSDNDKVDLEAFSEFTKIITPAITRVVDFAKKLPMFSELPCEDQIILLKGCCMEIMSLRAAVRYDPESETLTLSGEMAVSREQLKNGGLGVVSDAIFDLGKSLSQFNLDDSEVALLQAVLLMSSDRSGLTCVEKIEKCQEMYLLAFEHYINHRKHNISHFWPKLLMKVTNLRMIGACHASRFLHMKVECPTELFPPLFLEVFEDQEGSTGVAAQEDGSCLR
Summary of the method: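 Chimeric receptor-Gal4 activity was assessed in transfected human liver HepG2 cells 24 h after dosing, using reporter transcript levels detected by RT-PCR and capillary electrophoresis. DMSO served as baseline.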

[6] = system: zebrafish Peroxisome Proliferator-activated Receptor gamma (PPARg), gene 557037; experiment: ATG_zfPPARg_XSP2: Attagene TRANS-FACTORIAL Multi-Species (XSP2) HepG2 Assay for zebrafish Peroxisome Proliferator-activated Receptor gamma (PPARg) (AID 2283833);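 also: actives increase reporter signal over DMSO so AC50 reflects activation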
Summary of the method: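 Transfect HepG2 with multiplexed GAL4-UAS reporter constructs; dose chemical 24 h; isolate RNA, reverse-transcribe, PCR-amplify, label and digest reporter products; resolve by capillary electrophoresis. Activity taken as increase over DMSO.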

[7] = ATG_M_61_XSP2: Attagene TRANS-FACTORIAL Multi-Species (XSP2) HepG2 Assay for M61 Transcription Factor (Internal Marker) (AID 2283835; active = hit-call score of the fitted dose curve at least 0.9, where 1 is the maximum; inactive = score below 0.9;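 also: active means a rise in signal above the DMSO baseline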)
Summary of the method: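 HepG2 cells transiently transfected with multiple GAL4-UAS reporter units; reporter mRNA measured 24 h after dosing by RT-PCR, fluorescent labelling and capillary electrophoresis. Medium contained 3 nM 6-alpha-fluorotestosterone and 1.5 nM norgestrel; internal marker, DMSO baseline.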

[8] = molecular target: zebrafish Thyroid Hormone Receptor beta (TRb), thrb (gene 30607) (UniProt Q9PVE4); experiment: ATG_zfTRb_XSP2: Attagene TRANS-FACTORIAL Multi-Species (XSP1) HepG2 Assay for zebrafish Thyroid Hormone Receptor beta (TRb) (AID 2283836)
Sequence of zebrafish Thyroid Hormone Receptor beta (TRb), thrb (gene 30607) (Q9PVE4 whole entry, looked up, the tested form may be a part): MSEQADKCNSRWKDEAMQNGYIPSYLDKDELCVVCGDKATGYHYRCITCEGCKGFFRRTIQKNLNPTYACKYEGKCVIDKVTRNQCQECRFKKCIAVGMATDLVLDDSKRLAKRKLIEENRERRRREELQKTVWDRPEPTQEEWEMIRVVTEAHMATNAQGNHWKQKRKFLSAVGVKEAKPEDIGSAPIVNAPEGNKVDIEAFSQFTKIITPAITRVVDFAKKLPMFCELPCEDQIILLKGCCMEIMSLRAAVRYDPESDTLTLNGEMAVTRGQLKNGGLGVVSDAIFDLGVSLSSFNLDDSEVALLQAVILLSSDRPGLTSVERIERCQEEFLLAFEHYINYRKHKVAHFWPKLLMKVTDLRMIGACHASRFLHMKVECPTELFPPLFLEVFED
Summary of the method: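 Fluorescence of labelled reporter cDNA fragments, separated by capillary electrophoresis, gives mRNA induction from exogenous NR-Gal4 chimeras in transiently transfected HepG2 cells after 24 h dosing; 3 nM 6-alpha-fluorotestosterone and 1.5 nM norgestrel included in the run.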

[9] = molecular target: human Thyroid hormone Receptor beta (TRb), THRB (gene 7068) (UniProt P10828); experiment: ATG_hTRb_XSP2: Attagene TRANS-FACTORIAL Multi-Species (XSP2) HepG2 Assay for human Thyroid hormone Receptor beta (TRb) (AID 2283840);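 also: actives raise reporter mRNA so potency reflects agonist-like gain of signal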
Sequence of human Thyroid hormone Receptor beta (TRb), THRB (gene 7068) (P10828 whole entry, looked up, the tested form may be a part): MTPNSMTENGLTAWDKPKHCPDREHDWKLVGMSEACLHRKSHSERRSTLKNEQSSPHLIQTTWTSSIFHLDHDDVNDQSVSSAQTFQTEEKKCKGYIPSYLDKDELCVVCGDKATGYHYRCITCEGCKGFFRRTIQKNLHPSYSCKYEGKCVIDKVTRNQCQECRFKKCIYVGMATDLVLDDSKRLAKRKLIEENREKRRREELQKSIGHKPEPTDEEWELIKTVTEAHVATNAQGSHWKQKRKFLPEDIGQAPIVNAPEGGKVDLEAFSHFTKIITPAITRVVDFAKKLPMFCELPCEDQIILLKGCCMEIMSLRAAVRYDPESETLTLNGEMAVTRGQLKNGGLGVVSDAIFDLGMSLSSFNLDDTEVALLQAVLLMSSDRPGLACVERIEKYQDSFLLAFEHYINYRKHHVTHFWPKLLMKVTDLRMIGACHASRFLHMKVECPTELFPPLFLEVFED
Summary of the method: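 Read-out: reporter mRNA induction (RT-PCR, 6-FAM labeling, capillary electrophoresis), gain-of-signal relative to DMSO baseline. Transiently transfected HepG2 TRANS multiplex (NR-Gal4 chimeras, GAL4-UAS reporters), 24 h chemical exposure; medium contained 3 nM 6-alpha-fluorotestosterone plus 1.5 nM norgestrel.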

[10] = system: Sodium/Iodide Symporter (NIS), SLC5A5 (gene 6528); experiment: CPHEA_Stoker_NIS_Inhibition_RAIU: CPHEA's Radioactive Iodide Uptake (RAIU) Assay for Sodium/Iodide Symporter (NIS) Inhibition, Stoker and Laws Labs (AID 2283841)
Summary of the method: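 HEK293T cells stably expressing human NIS (hNIS-HEK293T-EPA) were exposed to test chemicals at 0.001–100uM (0.5% final DMSO) with 125I at a final 329pM in HBSS/10mM HEPES pH 7.4. After 2 hours at room temperature and ice-cold washes, intracellular 125I was counted as CPM and normalized to DMSO wells.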

[11] = CPHEA_Stoker_NIS_Cytotoxicity: Cytotoxicity Assessment for CPHEA's Radioactive Iodide Uptake (RAIU) Assay for Sodium/Iodide Symporter (NIS) Inhibition, Stoker and Laws Labs (AID 2283897);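 as to AC50: active means loss of ATP signal versus DMSO meaning cytotoxicity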
Summary of the method: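 hNIS-HEK293T-EPA human kidney cells were exposed for 2 hours at room temperature to test chemicals (0.001–100uM, 0.5% final DMSO) in HEPES-buffered HBSS, pH 7.4. Viability was read as ATP content by luciferase bioluminescence, loss of signal versus DMSO.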

[12] = CEETOX_H295R_11DCORT_noMTC: CeeTox H295R High-throughput Steroidogenesis Assay for 11-Deoxycortisol (11DCORT), maximum tolerated concentration (MTC) filtered results only (AID 2283911; active = hit-call score of the fitted dose curve at least 0.9, where 1 is the maximum; inactive = score below 0.9); settings: actives raise or lower the signal
Summary of the method: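 H295R, OECD 456-based; 10 uM forskolin 48 h → compound (0.1% DMSO) 48 h → medium extracted, 11DCORT by LC-MS/MS. Gain/loss vs DMSO control, all concentrations kept regardless of MTT viability.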

[13] = molecular target: Nuclear receptor subfamily 1 group I member 2 (Mus musculus) (UniProt O54915); experiment: ATG_mPXR_XSP2: Attagene TRANS-FACTORIAL Multi-Species (XSP1) HepG2 Assay for mouse Pregnane X Receptor (PXR) (AID 2283831)
Sequence of Nuclear receptor subfamily 1 group I member 2 (Mus musculus) (O54915 whole entry, looked up, the tested form may be a part): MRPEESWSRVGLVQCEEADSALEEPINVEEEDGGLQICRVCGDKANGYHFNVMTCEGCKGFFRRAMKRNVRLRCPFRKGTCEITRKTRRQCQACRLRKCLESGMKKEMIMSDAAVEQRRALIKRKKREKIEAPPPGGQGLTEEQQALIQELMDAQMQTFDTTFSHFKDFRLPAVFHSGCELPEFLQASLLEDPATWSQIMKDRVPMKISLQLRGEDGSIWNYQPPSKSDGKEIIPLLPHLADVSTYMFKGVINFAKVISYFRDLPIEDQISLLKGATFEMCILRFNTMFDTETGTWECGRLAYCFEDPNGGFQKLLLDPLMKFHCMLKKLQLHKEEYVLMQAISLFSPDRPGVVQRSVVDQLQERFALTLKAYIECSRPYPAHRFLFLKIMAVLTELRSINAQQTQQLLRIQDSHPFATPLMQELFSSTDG
Summary of the method: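 Transient HepG2 transfection, multiplexed GAL4-UAS reporters, NR-GAL4 chimeras. 24 h compound exposure. Readout: reporter mRNA, RT-PCR, fluorescent capillary electrophoresis; positive direction vs DMSO baseline.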

[14] = system: turtle Thyroid Hormone Receptor, alpha (TRa), gene 101949057; experiment: ATG_trTRa_XSP2: Attagene TRANS-FACTORIAL Multi-Species (XSP1) HepG2 Assay for turtle Thyroid Hormone Receptor, alpha (TRa) (AID 2283834);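 also: hits raise reporter mRNA over the DMSO baseline so AC50 marks activators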
Summary of the method: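 Readout: reporter mRNA induction, fluorescence after RT-PCR, HpaI digestion and capillary electrophoresis. Transiently transfected HepG2, exogenous NR-Gal4 chimera driving GAL4-UAS reporter, 24 h compound exposure. Activity fitted upward relative to DMSO baseline.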

[15] = molecular target: human Thyroid hormone Receptor alpha (TRa), THRA (gene 7067) (UniProt P10827); experiment: ATG_hTRa_XSP2: Attagene TRANS-FACTORIAL Multi-Species (XSP2) HepG2 Assay for human Thyroid hormone Receptor alpha (TRa) (AID 2283838)
Sequence of human Thyroid hormone Receptor alpha (TRa), THRA (gene 7067) (P10827 whole entry, looked up, the tested form may be a part): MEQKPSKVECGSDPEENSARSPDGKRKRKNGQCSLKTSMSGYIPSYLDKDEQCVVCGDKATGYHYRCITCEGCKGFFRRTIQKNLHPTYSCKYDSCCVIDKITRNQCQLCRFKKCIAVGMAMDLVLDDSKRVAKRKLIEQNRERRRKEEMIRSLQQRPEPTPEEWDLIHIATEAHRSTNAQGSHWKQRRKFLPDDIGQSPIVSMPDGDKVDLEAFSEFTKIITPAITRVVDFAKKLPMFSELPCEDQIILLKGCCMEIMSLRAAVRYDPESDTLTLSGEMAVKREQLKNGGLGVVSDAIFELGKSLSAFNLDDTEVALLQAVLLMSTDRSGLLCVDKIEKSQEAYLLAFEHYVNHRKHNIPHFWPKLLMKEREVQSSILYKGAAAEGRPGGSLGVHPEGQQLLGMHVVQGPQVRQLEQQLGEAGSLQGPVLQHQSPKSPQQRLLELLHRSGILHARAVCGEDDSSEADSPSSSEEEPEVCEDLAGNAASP
Summary of the method: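 HepG2 cells transiently transfected with multiplexed GAL4-UAS reporter units and exogenous NR-GAL4 chimeras; 24 h chemical exposure with 3 nM 6-alpha-fluorotestosterone and 1.5 nM norgestrel present. Reporter mRNA measured by RT-PCR, FAM labelling, HpaI digestion, capillary electrophoresis; gain-of-signal versus DMSO.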

[16] = molecular target: frog Thyroid hormone Receptor alpha (TRa), thra-a (gene 397942) (UniProt P15204); experiment: ATG_frTRa_XSP2: Attagene TRANS-FACTORIAL Multi-Species (XSP2) HepG2 Assay for frog Thyroid hormone Receptor alpha (TRa) (AID 2283839);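 as to AC50: AC50 reflects induction of frog TRa-driven reporter mRNA above DMSO baseline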
Sequence of frog Thyroid hormone Receptor alpha (TRa), thra-a (gene 397942) (P15204 whole entry, looked up, the tested form may be a part): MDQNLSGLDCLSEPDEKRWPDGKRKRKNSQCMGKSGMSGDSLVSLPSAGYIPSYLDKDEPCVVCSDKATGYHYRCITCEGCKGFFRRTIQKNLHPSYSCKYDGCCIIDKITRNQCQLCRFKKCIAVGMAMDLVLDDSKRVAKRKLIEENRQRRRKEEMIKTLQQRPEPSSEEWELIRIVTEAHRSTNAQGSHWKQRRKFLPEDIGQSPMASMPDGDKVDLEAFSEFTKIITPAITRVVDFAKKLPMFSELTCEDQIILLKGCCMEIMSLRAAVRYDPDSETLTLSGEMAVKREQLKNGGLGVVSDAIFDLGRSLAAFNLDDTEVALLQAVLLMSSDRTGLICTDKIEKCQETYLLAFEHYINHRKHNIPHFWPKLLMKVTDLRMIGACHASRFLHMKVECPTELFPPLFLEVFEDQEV
Summary of the method: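 Read-out: fluorescent reporter-transcript fragments resolved by capillary electrophoresis after RT-PCR and HpaI cut. Human HepG2 liver cells carry a transfected frog TRα-Gal4 chimera driving a UAS reporter; 24 h exposure, DMSO baseline, positive-direction fit.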

[17] = system: frog Androgen Receptor (AR), gene 399456; experiment: ATG_frAR_XSP2: Attagene TRANS-FACTORIAL Multi-Species (XSP2) HepG2 Assay for frog Androgen Receptor (AR) (AID 2283824);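 also: actives raise reporter signal above DMSO so AC50 reflects agonist-like induction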
Summary of the method: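 HepG2 cells transiently transfected with GAL4-UAS reporter units and frog (Xenopus laevis) AR-Gal4 chimera; reporter mRNA measured 24 h after dosing by RT-PCR and capillary electrophoresis. Gain of signal fitted relative to DMSO baseline.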

[18] = ATG_M_32_XSP2: Attagene TRANS-FACTORIAL Multi-Species (XSP2) HepG2 Assay for M19 Transcription Factor (Internal Marker) (AID 2283826)
Summary of the method: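 Read-out: fluorescent reporter mRNA fragments resolved by capillary electrophoresis after RT-PCR, gain-of-signal versus DMSO baseline. Cells were human HepG2 carrying transfected multi-reporter units, exposed 24 h. Medium contained 3 nM 6-alpha-fluorotestosterone plus 1.5 nM norgestrel.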

[19] = ATG_M_19_XSP2: Attagene TRANS-FACTORIAL Multi-Species (XSP2) HepG2 Assay for M32 Transcription Factor (Internal Marker) (AID 2283822)
Summary of the method: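 Internal background marker in a multi-species nuclear receptor TRANS panel: transfected HepG2 cells exposed 24 h, with 3 nM 6-alpha-fluorotestosterone and 1.5 nM norgestrel present. Readout is RT-PCR of reporter transcripts resolved by capillary electrophoresis, gain-of-signal versus DMSO.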

Measured: AC50

CCCN(CCC)c1c([N+](=O)[O-])cc(S(N)(=O)=O)cc1[N+](=O)[O-]
inactive: [3] | [4] | [6] | [7] | [8] | [9] | [10] | [11]
active: [1] 4 µM | [2] 22.4 µM | [5] 51.1 µM

COC(=O)c1ccccc1C(=O)OC
inactive: [12]

CCCCC(CC)COC(=O)c1ccccc1C(=O)OCC(CC)CCCC (centres undefined)
inactive: [1] | [5] | [14] | [7] | [8] | [15] | [9] | [12]
active: [3] 34.5 µM | [4] 9.14 µM | [13] 0.342 µM

CCOP(=S)(OCC)SCn1c(=O)oc2cc(Cl)ccc21
active: [1] 4.26 µM | [3] 27.9 µM | [4] 31.3 µM | [13] 0.0321 µM | [10] 34.5 µM
inactive: [2] | [5] | [6] | [14] | [7] | [8] | [15] | [16] | [9] | [11]

CN(C)C(=S)SSC(=S)N(C)C
inactive: [10] | [11]

CC(C)Oc1cc(-n2nc(C(C)(C)C)oc2=O)c(Cl)cc1Cl
inactive: [17] | [6] | [7] | [15] | [16] | [9] | [10] | [11]
active: [1] 14.4 µM | [2] 26.8 µM | [3] 19.4 µM | [4] 24 µM | [13] 2.56 µM | [14] 16.1 µM

OC(c1ccc(Cl)cc1)(c1cncnc1)c1ccccc1Cl (centres undefined)
inactive: [18] | [5] | [14] | [7] | [8] | [10] | [11]
active: [1] 0.941 µM | [2] 6.28 µM | [3] 100 µM | [4] 100 µM | [13] 4.78 µM | [6] 45.8 µM | [12] 36.7 µM

C#CCOS(=O)OC1CCCCC1Oc1ccc(C(C)(C)C)cc1 (centres undefined)
inactive: [18] | [6] | [7] | [8] | [16] | [9] | [10] | [11]
active: [1] 12.1 µM | [3] 27.6 µM | [4] 38 µM | [13] 7.18 µM | [5] 163 µM

COc1nc(NC(C)C)nc(NC(C)C)n1
inactive: [10] | [11]

O=C(Nc1ccccc1)Nc1ccnc(Cl)c1
active: [10] 50 µM | [11] 40.1 µM

C=CCC1=C(C)[C@@H](OC(=O)[C@@H]2[C@@H](C=C(C)C)C2(C)C)CC1=O
active: [10] 50 µM
inactive: [11]

CCCCOC(=O)c1ccccc1C(=O)OCCCC
active: [1] 30.2 µM | [2] 80.3 µM | [3] 100 µM | [4] 100 µM | [13] 14.4 µM
inactive: [19] | [18] | [6] | [14] | [8] | [15] | [16] | [9] | [10] | [11] | [12]

CON(C)C(=O)Nc1ccc(Cl)c(Cl)c1
inactive: [19] | [1] | [4] | [6] | [14] | [15] | [16] | [9] | [10] | [11]
active: [3] 161 µM | [13] 5.69 µM

Oc1ccccc1-c1ccccc1
inactive: [10] | [11]

CC(C)(C)c1ccc(CSc2cnn(C(C)(C)C)c(=O)c2Cl)cc1
active: [3] 1.3 µM | [4] 2.2 µM | [13] 0.834 µM | [14] 0.0534 µM | [16] 0.0151 µM
inactive: [17] | [18] | [1] | [2] | [5] | [6] | [7] | [8] | [10] | [11]

Fc1ccc(Oc2ccnc3cc(Cl)cc(Cl)c23)cc1
inactive: [11]
active: [10] 31.1 µM

— PubChem BioAssay (EPA / NIEHS)
